# Assay outcomes deposited in PubChem by National Center for Advancing Translational Sciences (NCATS).
# In the library only some 1.7% were active in any assay of this set; here they are far more common.
# KCNH2 WT inh: blocks the wildtype human KCNH2 potassium channel | Q12809 | U2OS, BacMam KCNH2, thallium flux FluxOr; active compounds read low | activity change, % at 1.84 µM | hit rate 0.37% among 340,000 | AID 720551;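 active means maximum activity change below -70%; inconclusive means maximum activity change between -70% and -50%; inactive means maximum activity change above -50%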
#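 U2OS cells were transduced with wild-type KCNH2 virus (2.03 x 10^8 / mL) for 4 h at room temperature, then cultured overnight at 37 C. Thallium flux was read with FluxOr dye. Rate constants were normalized to DMSO controls.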
# KCNH2 3.1 inh: inhibitors of human KCNH2 3.1 potassium channel isoform; U2OS KCNH2 3.1, thallium flux FluxOr; active compounds read low; activity change, % (tested at about 1.8 µM); hit rate 0.95% among 340,000; AID 720553;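 active means maximum activity change below -70%; inconclusive means maximum activity change from -70% to -50%; inactive means maximum activity change above -50%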;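 further: thallium influx rate constant from kinetic fluorescence after stimulation buffer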
#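 U2OS cells transduced with KCNH2 3.1 mutant virus (1.77 x 10^8 /mL, 4 h), plated overnight at 37 C, loaded 45 min with FluxOr dye plus Red40 quencher. Thallium flux rate constant from kinetic reads after stimulation buffer, normalised to controls.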
# USP1 inh: USP1/UAF1 (human) deubiquitinase inhibition. recombinant USP1/UAF1, Ub-Rhodamine cleavage fluorescence. Potency, µM (top dose mostly 57.1 µM), inactives show at the top dose activity change, negative = inhibition, most hits filed as inhibitors. hit rate 0.23% among 390,000. AID 743255; active means well fitted inhibition curve with a large enough effect; inconclusive means small, poorly fitted or top-dose-only effect; inactive means no such curve, though single readings can be large or run the other way; further: potency means the concentration at half of the fitted maximal effect; nearly all actives have a fitted effect of over 60% in size
# Target sequence (O94782 whole entry, looked up): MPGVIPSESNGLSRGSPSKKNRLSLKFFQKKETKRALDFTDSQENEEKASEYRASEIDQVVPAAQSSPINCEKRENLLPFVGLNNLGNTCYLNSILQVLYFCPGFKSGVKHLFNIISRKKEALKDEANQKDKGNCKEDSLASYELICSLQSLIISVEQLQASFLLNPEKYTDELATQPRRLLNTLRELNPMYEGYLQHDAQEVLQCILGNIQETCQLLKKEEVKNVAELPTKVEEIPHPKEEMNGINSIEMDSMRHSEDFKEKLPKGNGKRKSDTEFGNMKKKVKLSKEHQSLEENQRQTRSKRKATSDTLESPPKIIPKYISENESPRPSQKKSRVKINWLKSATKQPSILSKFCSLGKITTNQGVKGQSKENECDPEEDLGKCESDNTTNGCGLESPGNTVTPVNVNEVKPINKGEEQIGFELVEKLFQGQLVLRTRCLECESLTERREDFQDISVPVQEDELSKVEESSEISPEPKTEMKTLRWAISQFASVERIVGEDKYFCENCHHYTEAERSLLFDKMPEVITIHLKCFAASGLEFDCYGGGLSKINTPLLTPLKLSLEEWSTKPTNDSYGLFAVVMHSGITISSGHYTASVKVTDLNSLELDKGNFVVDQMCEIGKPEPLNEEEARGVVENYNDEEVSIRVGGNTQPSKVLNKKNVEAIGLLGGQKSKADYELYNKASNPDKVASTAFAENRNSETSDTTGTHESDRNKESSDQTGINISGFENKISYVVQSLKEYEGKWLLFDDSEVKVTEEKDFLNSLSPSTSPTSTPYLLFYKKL
#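 1 nM enzyme complex + cpd, 15 min RT; start with Ub-Rho 150nM final; kinetic fluorescence ex 480/em 540, 6 reads q60 s. Buffer 50mM HEPES pH 7.8, 0.5mM EDTA, 0.1 mg/ml BSA, 1mM TCEP, 0.01% Tween-20.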
# Giardia killer: kills Giardia lamblia. Giardia lamblia trophozoite viability. activity change, % at 7.66 µM, hits read low. hit rate 0.15% among 340,000. AID 540267; in the data active means activity change below about -80%; inconclusive means between about -30% and that limit;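 further: parasites exposed to compound for two days anaerobically before the ATP read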
#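 Luminescent ATP signal served as the viability read-out, measured 15-30 min after adding ATP detection reagent to trophozoites that had been incubated with compounds for 48 hrs at 37 deg C anaerobically at 100 cells/well.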
# FBPA coupling cs: counter-screen for Giardia aldolase inhibitors: coupling enzyme system. coupling enzyme system counterscreen, AmpLite Red fluorescence. activity change, negative = inhibition, % at 58.2 µM, hits read low. hit rate 0.67% among 290,000; in the data active means activity change below about -30%
#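 Coupling enzymes only (glyceraldehyde-3-phosphate) + compound, at 57.5 uM final, 10 min RT; add substrate/coupling/AmpLite Red mix, 20 min RT; fluorescence ex 525/em 598 nm. Actives flag coupling-system interference.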
# The depositor's hits bear a star; ? = inconclusive; / = no result given; ! = a repeat was not active. On the % scale 0 is the no-effect control and ±100 the full control effect.
SMILES,KCNH2 WT inh,KCNH2 3.1 inh,USP1 inh,Giardia killer,FBPA coupling cs
Cc1c(-c2ccccc2)oc2c(C(=O)N3CCN(c4ccc([N+](=O)[O-])cc4)CC3)cccc2c1=O,-103.1*,-70.8*,-0.5%,-27.5,-10.0
Cc1ncc([N+](=O)[O-])n1CCOC(=O)NC(NCc1cccnc1)C(Cl)(Cl)Cl (configuration not stated),-11.0,-1.2,-12.8%,-92.2*,4.1
CCOC(=O)c1c(-c2cccs2)csc1N,6.5,3.8,-13.9%,0.0,-10.7
CN(C)Cc1c(C(=O)N/N=C/c2ccco2)nnn1-c1nonc1N,2.9,-1.5,-2.5%,2.8,0.0
CCOc1cc(CNc2ccc3cn[nH]c3c2)ccc1OC,-1.1,-17.1,?,0.1,-55.3*
COc1ccccc1NC(=S)Nc1cccc2cnccc12,0.8,12.2,-5.6%,-19.6,-19.1
O=C(COC(=O)C1CC2CCCC(C1)C2=O)Nc1nc(-c2ccc(F)c(F)c2)cs1 (configuration not stated),0.5,-93.8*,-9.7%,4.1,/
COc1ccc(/C=C(\NC(=O)c2ccc(C)cc2)C(=O)NCCCn2ccnc2)cc1,?,-91.9*,-20.2%,6.2,0.1
Cc1ccccc1NC(=O)CCN1CCN(C/C=C/c2ccccc2)CC1,24.0,-84.8*,-3.8%,-4.6,1.0
CCC(Oc1ccccc1)C(=O)Nc1cc(-c2ccccc2OC)nn1-c1ccccc1 (configuration not stated),/,/,-14.6%,/,/
CCc1nc2nc(C)cc(Nc3ccc(OC)cc3)n2n1,/,/,-11.0%,/,/
COC(=O)c1ccc(NC(=O)N2CCc3c([nH]c4ccccc34)C2c2ccc(C)cc2)cc1 (configuration not stated),/,/,-25.9%,/,/
CCOc1cc2c(C#N)c(N3CCCC3)nc(N)c2c(N)n1,1.0,10.4,-26.1%,23.1,/
COC(=O)CCC(=O)OC1(C)C(=O)C2=CN(C(CO)CO)C(c3ccc(OC)cc3)=CC2=C(Br)C1=O (configuration not stated),/,/,/,/,-47.8*!
O=C(NCCCn1ccnc1)c1cn(-c2ccccc2)nc1-c1ccc(F)cc1,33.8,-11.3,-18.3%,8.1,5.6
CCC(C)NC(=O)CCC(=O)N1Cc2ccccc2Oc2ncccc21 (configuration not stated),/,/,-12.9%,/,/
Cc1ccc(S(=O)(=O)N(C)C)cc1NC(=S)Nc1cccc2ccccc12,-1.5,14.7,?,-11.5,-2.6
CCSc1nnc2c(n1)OC(CC)N(C(C)=O)c1ccccc1-2 (configuration not stated),/,/,-9.8%,/,/
COc1cc(CN2CCC(CO)(CCOc3ccccc3)CC2)cc(OC)c1OC,/,6.3,-21.2%,-28.0,-1.3
COc1ccc2cc3cc(C(=O)Nc4ccccc4N4CCN(C)CC4)oc3nc2c1,2.3,-13.5,-25.9%,-86.8*,0.9
Cc1nc2ccccc2n1CCOc1ccc([N+](=O)[O-])cc1,45.5,-78.6*,-22.3%,1.2,0.4
CCC(C(=O)Nc1cccc(S(=O)(=O)N(C)c2ccccc2)c1)c1ccccc1 (configuration not stated),-15.6,-14.1,-8.9%,-8.9,/
O=C(NCCN1CCN(C(=O)c2ccc([N+](=O)[O-])cc2)CC1)C(=O)NCc1ccccc1,44.2,-79.7*,-3.2%,8.2,0.9
COc1cc(-c2cn[nH]c2N)cc(OC)c1OC,-7.3,-78.7*,-7.1%,14.2,-1.0
CN(C)c1ccc(/C=N/N(CCC(=O)NC(C)(C)C)C2=NS(=O)(=O)c3ccccc32)cc1,-2.2,4.3,-12.8%,5.5,0.4
SMILES,KCNH2 WT inh,KCNH2 3.1 inh,USP1 inh,Giardia killer,FBPA coupling cs
COc1cc(C(=O)Nc2ccc3c(c2)Cc2ccccc2-3)cc(OC)c1OC,-24.7,-91.3*,-18.4%,0.6,0.0
N#CC1(NC(=O)COC(=O)c2ncc(Cl)c(Cl)c2Cl)CCCCC1,-2.5,-72.8*,-6.4%,-13.4,/
CC(/C=N/NC(=O)CN1CCN(Cc2ccc(Cl)cc2)CC1)=C\c1ccco1,-28.6,-74.1*,-3.0%,-9.6,-1.4
O=C1CCCc2cc(S(=O)(=O)N3CCCC(C(=O)Nc4ccc(F)c(Cl)c4)C3)ccc2N1 (configuration not stated),/,/,-21.5%,/,/
COc1ccc(C(=O)C=Cc2ccc(OCc3ccccc3)c(OC)c2)cc1OC,-11.4,-71.6*,-2.3%,/,/
Cc1ccccc1OCC(=O)Nc1ccc([N+](=O)[O-])cc1,-168.7*,-3.1,?,7.9,0.5
O=C(CNc1cccc2ccccc12)N/N=C/c1ccc([N+](=O)[O-])cc1,-18.6,/,-16.9%,2.2,-0.1
COc1ccc(C2C(C(=O)c3cccs3)=C(O)C(=O)N2c2nnc(C)s2)cc1OC (configuration not stated),-2.5,2.1,3.98µM*,-16.5,9.0
CCCCOc1ccc(CNC(=O)c2cccc(NC(=O)N3CCSc4ncccc43)c2)cc1,/,/,-25.3%,/,/
O=c1[nH]c(=O)c2[nH]c(=S)[nH]c2[nH]1,8.4,17.1,-19.1%,-21.8,/
CN(C)/[N+]([O-])=N/Oc1cc(O/[N+]([O-])=N/N2CCCC2CO)c([N+](=O)[O-])cc1[N+](=O)[O-] (configuration not stated),/,/,/,?,1.5
CN(C)C(=O)c1ccc(NC(=O)CC2SC(N3CCCC3)=NC2=O)cc1 (configuration not stated),0.2,-4.4,0.1%,6.5,/
COc1ccc(NC(=O)CC(C)NCCCN2CCCC2=O)cc1 (configuration not stated),-332.8*,7.5,-22.4%,-7.2,0.2
CC1CCN(CCCC(=O)c2ccc(F)cc2)CC1,/,/,/,/,1.8
COc1cccc(C2CC3(CC(C)(C)NC(=S)N3)Oc3cc(O)ccc32)c1 (configuration not stated),3.2,-5.6,-0.4%,12.6,7.0
COc1ccccc1N(C(C)=O)C1=C(Cl)C(=O)c2ccccc2C1=O,7.1,-14.8,17.8µM*,/,/
CN(C)c1ccc(N=Nc2ccccc2C(=O)OCC(=O)N2CCCC2)cc1,-26.5,-82.6*,-13.6%,?,0.5
CC(C)(C)c1cc(C(=O)/C=C/c2ccc(C(=O)O)cc2)cc(C(C)(C)C)c1,/,/,/,/,11.8
O=c1/c(=C/c2ccccn2)sc2nc3ccccc3n12,-1.0,-20.4,-10.9%,-4.2,0.3
O=[N+]([O-])c1ccc(CN2CCN(c3ccc4ccccc4n3)CC2)cc1,?,-99.3*,-6.3%,-16.4,-0.4
CCC(=O)Nc1ccc(-c2nn3c(C)nnc3s2)cc1C,-22.3,-115.2*,-2.6%,8.6,1.8
CC(C)(C)c1ccc(C(=O)NCC(c2cccs2)S(=O)(=O)c2ccc(F)cc2)cc1 (configuration not stated),/,/,-1.9%,/,/
CC1N(C)c2cccc3cccc(c23)N1C,-8.5,9.1,?,-4.7,-29.6
OCC1(CCc2ccccc2)CCN(Cc2c(F)ccc(F)c2F)CC1,/,-1.6,-17.2%,-20.7,2.0
CCN(CC)c1ccc(N=Cc2ccc([N+](=O)[O-])o2)cc1,-3.1,2.8,?,-9.5,-38.7*
O=[N+]([O-])c1ccc(-c2ccc(S(=O)(=O)NCCN3CCCC3)cc2)cc1,5.9,-89.9*,-9.6%,-6.9,-1.0
[O-]/[N+](=C\c1ccccc1)[C@@H]1CCCC[C@@H]1/[N+]([O-])=C/c1ccccc1,2.2,3.9,-18.6%,6.1,-1.1
CCN(CC)c1ccc2cc(C=O)c(=O)oc2c1,25.3,-15.1,15.8µM*,-1.2,0.5
Cc1nc(C)c(-c2ccc(SCc3ccc(Cl)cc3)nn2)s1,1.8,3.2,-32.3%,2.4,-3.4
